Shown are actives, neighbours in structure and some others; about 12% of the full set was active somewhere.
AmpC inh no detg = AmpC beta-lactamase inhibition without detergent; AID 485341; actives 0.52% (n = 330,000); Potency, µM (doses to about 57.1 µM), for the others: at the highest dose activity change, negative = inhibition, hits mostly inhibitors; AmpC nitrocefin hydrolysis, absorbance 480 nm, 0.0001% Triton;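 further: plate controls were no compound for no effect and no enzyme for full effect; nearly all actives have a fitted effect of over 20% in size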
Target sequence (P00811 whole entry, looked up): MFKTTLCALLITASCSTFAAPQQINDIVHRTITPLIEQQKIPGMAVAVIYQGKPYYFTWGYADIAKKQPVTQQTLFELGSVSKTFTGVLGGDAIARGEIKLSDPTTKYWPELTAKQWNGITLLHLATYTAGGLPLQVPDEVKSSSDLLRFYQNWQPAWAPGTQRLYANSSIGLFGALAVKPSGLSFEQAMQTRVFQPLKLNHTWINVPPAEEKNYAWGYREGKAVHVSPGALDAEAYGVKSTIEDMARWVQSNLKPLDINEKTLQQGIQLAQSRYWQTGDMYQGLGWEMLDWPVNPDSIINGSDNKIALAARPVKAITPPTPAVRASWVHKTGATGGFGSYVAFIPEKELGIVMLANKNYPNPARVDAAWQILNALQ
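AmpC (5.3 nM in the dispensed reagent) in 20 mM phosphate pH 7.0 with 0.01% (detergent screen) or 0.0001% Triton X-100 was preincubated with compounds for 15 min at room temperature. Nitrocefin was then added from an 800 uM solution, and hydrolysis was followed at 480 nm.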
Pf growth 48h = P. falciparum growth inhibition at 48 hours (one generation); P. falciparum luciferase growth in erythrocytes, 48 h; Potency, µM (highest dose often 28.7 µM), for inactives: top-dose activity change, negative = inhibition, hits mostly inhibitors; actives 5.9% (n = 310,000); further: on the % scale 0 is the no-effect control and ±100 the full control effect
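Read-out is firefly luciferase luminescence from an integrated reporter in P. falciparum, so falling signal marks reduced parasite growth. Infected erythrocytes were at 2% hematocrit and 0.1% parasitemia (final) in Albumax-supplemented RPMI 1640.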
SARS PLP yeast = inhibitors of SARS-CoV papain-like protease in yeast | Potency, µM (series often up to 32.9 µM), without a hit: at the top dose activity, positive = growth rescue, usual class: activators | AID 485353 | S. cerevisiae expressing SARS-CoV PLpro, growth rescue | actives 0.19% (n = 330,000); calls by dose curve; further: 0% is about no effect; nearly all actives have a fitted effect of over 55% in size
Pf growth 96h = inhibits malaria parasite growth, 96 h | actives 6.9% (n = 320,000) | AID 504834 | P. falciparum luciferase reporter growth, 96 h | Potency, µM (highest dose often 28.7 µM), for the others: at the top dose activity change, negative = inhibition, usual class: inhibitors; further: on the % scale 0 is the no-effect control and ±100 the full control effect
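Two-generation exposure (96 h) targets delayed-death phenotype. Reporter parasites carrying integrated firefly luciferase, in red cells at 2% hematocrit and 0.05% parasitemia final, kept at 37 C, 5% CO2; luminescence loss indicates inhibition.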
Sm TGR block = S. mansoni TGR enzyme inhibition. Q962Y6. Potency, µM (doses to about 114 µM), without a hit: at the highest dose activity change, negative = inhibition, most hits filed as inhibitors. purified TGR, DTNB reduction, TNB absorbance 405 nm. actives 3% (n = 360,000); further: on the % scale 0 is the no-effect control and ±100 the full control effect; nearly all actives have a fitted effect of over 60% in size
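Kinetic colorimetric format: TGR-catalysed, NADPH-driven DTNB reduction monitored via TNB absorbance. Enzyme dispensed at 20 nM; compound exposure 15 min at room temperature before reaction start.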
AmpC inh detg = blocks E. coli AmpC beta-lactamase in detergent assay | P00811 | AmpC hydrolysis of nitrocefin, absorbance 480 nm, 0.01% Triton | Potency, µM (series often up to 114 µM), for inactives: top-dose activity change, negative = inhibition, usual class: inhibitors | actives 0.041% (n = 370,000);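 further: 0% = no-compound wells and -100% = no-enzyme wells; nearly all actives have a fitted effect of over 25% in size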
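20 mM phosphate pH 7.0 + 0.01% (detergent screen) or 0.0001% Triton X-100; 5.3 nM AmpC reagent; cpd preinc 15 min RT; nitrocefin (800 uM stock) to start; A480 q20 s × 4 min; Activity was normalised to no-enzyme and no-compound control wells.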
* marks the source's active call; other numbers are inactive results; ? = inconclusive; . = no result shown; [ ] = remark or other dose. Unless noted, the call rests on the fitted dose curve; in most records, active means well fitted curve in the direction sought with a large enough effect; inconclusive means small, poorly fitted or top-dose-only effect, or another doubt; inactive means no such curve, though single readings can be large; an effect the other way counts as inactive or inconclusive. Potency means the concentration at half of the fitted maximal effect.

SMILES	AmpC inh no detg	Pf growth 48h	SARS PLP yeast	Pf growth 96h	Sm TGR block	AmpC inh detg
COc1cc(C)cc2oc(=O)c(CC(=O)N3CCN(C(=O)C4COc5ccccc5O4)CC3)c(C)c12 (configuration not stated)	127.5%	?	-4.9%	0.8%	-27.0%	-4.0%
COc1cccc(F)c1C(=O)NC(=O)Nc1ccc2nc(C)oc2c1	-31.0%	2.08µM*	0.2%	2.08µM*	31.6µM*	2.2%
NC(=O)CC1C(=O)N(c2ccc(F)cc2)C(=O)N1NC(=O)CCc1ccccc1 (configuration not stated)	-17.7%	2.7%	0.0%	-6.4%	.	0.8%
CN(C)CCNCCCOc1ccccc1-c1ccccc1	-1.5%	2.62µM*	-0.6%	47.2%	.	-11.4%
Cc1ccc(NS(=O)(=O)c2cc(C(=O)Nc3cccnc3)ccc2C)cc1	28.2µM*	?	-4.7%	?	-2.7%	5.6%
O=C(Nc1c(Cl)cc(Cl)cc1C(=O)NCc1cccnc1)c1ccc(Cl)cc1Cl	-10.1%	1.47µM*	1.3%	17.8%	6.5%	4.0%
CC(=O)c1cccc(S(=O)(=O)Nc2cccnc2)c1	-4.8%	-4.8%	-12.7%	21.2%	2.1%	-6.9%
CCOC(=O)c1ccc(N2C(=O)C(CC(=O)NC)N(CCc3ccc(OC)c(OC)c3)C2=S)cc1 (configuration not stated)	211.5%	13.1µM*	-5.1%	1.7%	?	-6.5%
CCOC(=O)Cn1nc(-c2ccc(Cl)cc2)ccc1=O	5.9%	12.5%	-0.4%	9.28µM*	-4.7%	-11.3%
COc1ccccc1S(=O)(=O)Cc1ccc(C(=O)N2CCN(c3ccccc3)CC2)o1	65.9%	?	4.1%	7.0%	0.0%	-1.0%
CCCNC(=O)c1cc(-c2ccc(OC)cc2)n(CCCOC)c1C	4.6%	2.08µM*	?	39.0%	3.1%	-9.7%
Cc1ccc(NC(=O)c2ncn[nH]2)cc1	-12.7%	50.6%	12.3%	-24.0%	.	1.9%
O=C1NCCN1CCNS(=O)(=O)c1ccccc1[N+](=O)[O-]	-11.6%	40.4%	1.4%	?	6.7%	2.8%
CCC(C)NC(=O)c1c(C)oc2ncn(CC(C)C)c(=O)c12 (configuration not stated)	.	.	.	.	-3.6%	14.1%
CCN1CCN(C(c2ccccn2)c2c(NC(=O)c3ccccc3)sc(C)c2C)CC1 (configuration not stated)	143.7%	?	-5.9%	13.1µM*	-10.7%	-0.7%
CC(Sc1nc(N2CCOCC2)c2c(c1C#N)CC(C)(C)OC2)C(=O)O (configuration not stated)	-13.9%	-16.9%[0.00184 µM]	-2.4%	?	-4.0%	-4.1%
O=C(NCC(c1ccc2c(c1)OCO2)N1CCOCC1)c1cccc(Cl)c1 (configuration not stated)	.	.	.	.	-14.5%	2.3%
CSc1nc(Oc2ccccc2)c2sccc2n1	-10.8%	-0.5%	-5.1%	-7.1%	0.8%	-2.1%
CN(C)S(=O)(=O)c1ccc(N2CCCC2)c(C(=O)Nc2nc(-c3cc(F)ccc3F)cs2)c1	-25.1%	-14.9%	5.9%	?	-7.6%	-4.7%
CCOc1cccc(-c2c(C(=O)N/N=C/c3ccsc3)nnn2-c2nonc2N)c1	?	-4.0%	0.0%	?	-4.9%	-7.0%
CSc1nc(Oc2ccc(Cl)cc2)c2sccc2n1	?	?	3.1%	9.28µM*	-0.2%	-3.7%
COc1ccc(CCNC(=O)CCNC(=O)c2ccccc2Cl)cc1	-0.5%	-0.8%	2.3%	3.3%	-5.3%	-6.1%
CN1CCN(Cc2c(O)ccc3cc(Br)ccc23)CC1	-13.4%	-12.6%	-5.0%	?	3.55µM*	-11.7%
CCOC(=O)C1(CCOc2ccccc2)CCN(Cc2ccc(-n3cccn3)cc2)CC1	92.1%	14.7µM*	0.1%	?	3.4%	0.9%
CC(=O)NS(=O)(=O)c1ccc(NC(=O)/C=C/c2cn(-c3ccccc3)nc2-c2ccccc2)cc1	-53.8%	9.2%	17.5%	-26.5%	-9.8%	-9.1%
SMILES	AmpC inh no detg	Pf growth 48h	SARS PLP yeast	Pf growth 96h	Sm TGR block	AmpC inh detg
CCN1C(=O)CCCc2ccccc21	-15.5%	-7.9%	-1.0%	4.8%	18.0%	-1.9%
O=C(NC1CCCC1)C(c1ccncc1)N(Cc1ccccc1)C(=O)c1ccc(-c2ccccc2)[nH]1 (configuration not stated)	100.3%	?	3.5%	?	?	?
CN(C)S(=O)(=O)c1ccc(N2CCCC2)c(C(=O)Nc2ccccc2Br)c1	17.4%	13.1µM*	-7.7%	14.7µM*	-11.0%	-18.2%
CC1=C(C(=O)Nc2ccccc2)C(c2ccco2)C(C#N)=C(SCc2ccccc2)N1 (configuration not stated)	-38.6%	8.28µM*	-2.7%	.	-9.9%	0.6%
Cc1ccc(Nc2nnc(SCC(=O)c3c(N)n(C4CC4)c(=O)[nH]c3=O)s2)cc1C	-37.6%	-22.5%	1.6%	?	-8.9%	?
O=C(CC1C(=O)NCCN1Cc1ccc(F)cc1Cl)NCc1ccon1 (configuration not stated)	-8.3%	4.1%	3.8%	73.4%	12.6µM*	-1.0%
Cc1c(S(=O)(=O)c2ccccn2)c(N)n(Cc2cccc(Cl)c2)c1C	-7.7%	?	-7.9%	?	2µM*	6.7%
O=C(CN1C(=O)C2CCCCN2c2ccc(C(=O)N3CCCC3)cc21)NCc1ccccc1 (configuration not stated)	.	.	.	.	-14.0%	-3.3%
Cc1cc(OCCn2c(CCNC(=O)C3CCCCC3)nc3ccccc32)ccc1Cl	.	.	.	.	-11.8%	-0.7%
CC(C)C(NC(=O)CCNC(=O)c1ccccc1Cl)c1nc2ccccc2[nH]1 (configuration not stated)	-15.8%	?	-1.7%	0.5%	-34.6%	2.0%
CCN(CC)CCCN1C(=O)C(=O)/C(=C(/O)c2ccc(C)cc2)C1c1ccccn1 (configuration not stated)	.	6.3%	.	3.29µM*	-5.1%	-5.8%
Cc1ccc(N2C(=O)[C@@H]3[C@H](C2=O)C2CCCN2[C@@H]3C(=O)c2ccccc2)cc1 (some centres not stated)	6.2%	11.7µM*	-1.0%	?	31.6µM*	-2.6%
CC(=O)Nc1ccc(NC(=O)c2ccc(C)c(S(=O)(=O)Nc3cccc(C)c3)c2)cc1	-28.7%	11.7µM*	1.3%	44.4%	-11.7%	1.8%
Cc1ccc(C2(c3noc(CN(C)CCCN4CCOCC4)n3)CCCC2)cc1	218.7%	-9.0%	1.0%	8.28µM*	-1.1%	7.9%
O=C(Nc1cc(Sc2nc3ccccc3s2)cc([N+](=O)[O-])c1)c1ccccc1F	?	?	?	?	-27.1%	-1.2%
C(=C/c1ccnc2nc(SC/C=C/c3ccccc3)nn12)/c1ccccc1	-38.8%	?	-4.3%	14.7µM*	-6.2%	-8.6%
COc1cccc(C(C(=O)NC2CCCCC2)N(CCN2CCOCC2)C(=O)C2COc3ccccc3O2)c1 (configuration not stated)	48.2%	-29.9%	0.4%	0.1%	12.3%	-5.0%
